# Test results published in PubChem BioAssay.
# Where “and” joins values, the source holds several entries; their conditions need not be identical. Equal values may be shown once. Where a structure was tested more than once in an assay, its records may differ in their call. Calls of active or inactive are those of the source.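 The calls were made as follows, unless noted: active = thallium flux through the channel raised or lowered by more than 3 SD from vehicle-only wells, actives on both sides; inactive = the rest.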
# What was measured:
# [1] = polyglutamine-triggered caspase-3 activation inhibitors, cell-based (AID 1583); conditions: polyglutamine-induced caspase-3 activation, cell assay; stronger effect = higher value;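 tested at 10 µM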
# [2] = suppressors of polyQ aggregation in yeast, 75Q-TubU reporter (AID 1593); conditions: Yeast 75Q polyglutamine aggregation reporter
# [3] = inhibitors of mitochondrial cytochrome c release, biochemical, purified mitochondria (AID 1603); conditions: stronger effect = lower value;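 also: mouse liver mitochondria challenged with calcium chloride; signal normalized to the plate average as 100%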
# [4] = inhibitors of polyQ protein aggregation (AID 1604); conditions: polyglutamine-induced protein aggregation inhibition assay; stronger effect = higher value; tested at 2.5 µM
# [5] = enhancers of glutamate uptake in motor neurons, MN-1 cell line (AID 1612); conditions: MN-1 motor neuron cells, stronger effect = higher value;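 also: tested at 1 µM final; 0% = mean of DMSO vehicle wells on each plate; positive means more glutamate uptake than control and negative means less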
# [6] = Cy5 fluorescence interference with SSB-bound oligo, artefact control for HCV NS3 helicase inhibitor project, biochemical, NIH Clinical Collection, E. coli SSB (AID 743268; call rule not given here)
# [7] = system: Hepatitis C virus NS3 helicase; assay: HCV NS3 helicase inhibitors, primary screen, biochemical, fluorescence polarization, NIH Clinical Collection (AID 743270; call rule not given here); conditions: NS3 helicase binding to Cy5-dT15 DNA, stronger effect = higher value, concentration not given here
# [8] = target: Single-stranded DNA-binding protein (Escherichia coli (strain K12)) (UniProt P0AGE0); assay: E. coli SSB displacement from DNA, counter-screen for HCV NS3 helicase inhibitor project, biochemical, fluorescence polarization, NIH Clinical Collection (AID 743271; in the data active = inhibition above about 28%); conditions: stronger effect = higher value, concentration not given here
# [9] = fluorescence interference in NS3h assay format, artefact control for HCV NS3 helicase inhibitor project, biochemical, NIH Clinical Collection (AID 743272; call rule not given here;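 also: HCV NS3 helicase with a Cy5 labelled single stranded DNA probe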); conditions: fluorescence interference counterscreen, stronger effect = lower value
# [10] = viability rescue of complex I mutant cybrids, primary screen, cell-based, galactose medium, ATP luminescence (AID 1645843;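 active = z-score of at least 1.8 in each of two replicates, scored against plate mean and spread of sample wells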;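 also: positive z means more ATP and so rescue of galactose-driven cybrid death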); conditions: complex I mutant cybrid cells, 72 h, stronger effect = higher value
# [11] = LFS_MB_P medulloblastoma growth inhibition, cell-based, chromothripsis tumors, cisplatin or BGB combos (AID 1671449; in the data active = inhibition above about 80%;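 also: cells exposed for 96 hours; 0% = vehicle DMSO and 100% = killing by high DMSO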); conditions: LFS_MB_P medulloblastoma cells
# [12] = HDN33 neuroblastoma growth inhibition, cell-based, chromothripsis tumors, cisplatin or BGB combos (AID 1671450; in the data active = inhibition above about 80%;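 also: cells exposed to compound for four days; 0% = vehicle DMSO and 100% = cell killing by high DMSO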); conditions: HDN33 neuroblastoma cells, stronger effect = higher value
# [13] = HTB85 osteosarcoma cell growth inhibition, synergistic combos for chromothripsis tumors, BGB or cisplatin IC20 combos (AID 1671453; in the data active = inhibition above about 80%;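 also: cells exposed for 96 hours before readout; 0% = vehicle DMSO and 100% = high DMSO killing control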); conditions: HTB85 osteosarcoma cells, drug combinations, stronger effect = higher value
# [14] = system: F380Y/beta4; assay: modulators of BK channel variants, profiling panel, selectivity assay, cell-based, U2OS BacMam, thallium flux, beta subunits (AID 1259406); conditions: at 30 µM;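 also: initial slope of Thallos dye fluorescence rise after thallium is added; log ratio against the mean of 0.3% DMSO vehicle wells on the same plate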
# [15] = target: Calcium-activated potassium channel subunit alpha-1 (Homo sapiens) + Leucine-rich repeat-containing protein 26 (Homo sapiens) (UniProt Q12791+Q2I0M4); assay: as above; conditions: F380Y/Slo1WT/gamma1, at 30 µM
# Chain of Calcium-activated potassium channel subunit alpha-1 (Homo sapiens) + Leucine-rich repeat-containing protein 26 (Homo sapiens) (Q2I0M4 whole entry, looked up, one chain of several): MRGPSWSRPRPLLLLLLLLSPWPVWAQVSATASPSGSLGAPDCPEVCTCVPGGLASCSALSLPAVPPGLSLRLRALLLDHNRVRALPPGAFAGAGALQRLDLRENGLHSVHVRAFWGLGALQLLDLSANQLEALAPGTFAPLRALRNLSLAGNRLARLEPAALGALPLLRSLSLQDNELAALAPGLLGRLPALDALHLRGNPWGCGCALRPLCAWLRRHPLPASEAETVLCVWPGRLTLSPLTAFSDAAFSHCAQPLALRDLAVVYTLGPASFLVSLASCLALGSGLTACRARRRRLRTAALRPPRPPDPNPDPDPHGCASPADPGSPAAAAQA
# [16] = system: R275C; assay: as above; conditions: at 30 µM
# [17] = system: R275C/beta1; assay: as above; conditions: at 30 µM
# [18] = system: R275C/beta2Delta; assay: as above; conditions: at 30 µM
# [19] = system: R275C/beta4; assay: as above; conditions: at 30 µM
# [20] = system: R275C/Slo1WT/beta2; assay: as above; conditions: at 30 µM
structure (smiles),measurement,setting,value
O=c1[nH]cc(F)c(=O)[nH]1,inhibition,[1],7.47%
same,score,[2],0.35
same,cytochrome c release ratio,[3],0.98
same,inhibition of aggregation,[4],41.6%
same,glutamate uptake change,[5],-1.19%
same,fluorescence ratio,[6],0.97 (inactive)
same,inhibition,[7],-3.18% (inactive)
same,inhibition,[8],-0.48% (inactive)
same,fluorescence ratio,[9],0.92 (inactive)
same,z-score,[10],6.85 (active) and -1.25 (inactive) and 2.99 (active)
same,inhibition,"[11]; at 0.5 µM, stronger effect = higher value",4.15% (inactive)
same,inhibition,"[11]; measured here: combination with BGB IC20, at 0.005 µM",0.419%
same,inhibition,"[11]; measured here: combination with BGB IC40, at 0.005 µM",-26%
same,inhibition,"[11]; measured here: combination with BGB IC40, at 0.05 µM",-17%
same,inhibition,"[11]; measured here: combination with cisplatin, at 0.5 µM, stronger effect = higher value",59.2%
same,inhibition,"[11]; measured here: combination with cisplatin, at 5 µM, stronger effect = higher value",-27.9%
same,inhibition,"[12]; BGB combo, at 5 µM",30.6%
same,inhibition,[12]; at 0.5 µM,16.5% (inactive)
same,inhibition,"[12]; cisplatin combo, at 5 µM",40.1%
same,inhibition,"[12]; measured here: with BGB IC20 combination, at 0.5 µM",-26.4%
same,inhibition,"[12]; measured here: with cisplatin IC20 combination, at 0.5 µM",0.453%
same,inhibition,"[12]; single agent, at 5 µM",42.5%
same,inhibition,[13]; at 0.5 µM,-17.6% (inactive)
same,inhibition,"[13]; measured here: with BGB IC20, at 0.5 µM",-36.1%
same,inhibition,"[13]; measured here: with BGB IC20, at 5 µM",17.5%
same,inhibition,"[13]; measured here: with cisplatin IC20, at 0.5 µM",-12.5%
same,inhibition,"[13]; measured here: with cisplatin IC20, at 5 µM",22.8%
same,inhibition,"[13]; single agent, at 5 µM",21.8%
same,log fold change Tl+ flux,[14],-0.0444 (inactive)
same,log fold change Tl+ flux,[15],-0.0276 (inactive)
same,log fold change Tl+ flux,[16],-0.0492 (inactive)
same,log fold change Tl+ flux,[17],0.0262 (inactive)
same,log fold change Tl+ flux,[18],-0.0331 (inactive)
same,log fold change Tl+ flux,[19],-0.0876 (inactive)
same,log fold change Tl+ flux,[20],0.0575 (inactive)
CN(C)CCOC(c1ccc(Cl)cc1)c1ccccn1 (configuration not stated),inhibition,[1],-21.2%
same,score,[2],1.7
same,cytochrome c release ratio,[3],0.83
same,inhibition of aggregation,[4],44.8%
same,glutamate uptake change,[5],21.1%
same,fluorescence ratio,[6],1.05 (inactive)
same,inhibition,[7],-5% (inactive)
same,inhibition,[8],-3.53% (inactive)
same,fluorescence ratio,[9],1.03 (inactive)
same,z-score,[10],1.09 (inactive)
same,log fold change Tl+ flux,[14],0.0228 (inactive)
same,log fold change Tl+ flux,[15],0.0613 (inactive)
same,log fold change Tl+ flux,[16],0.0106 (inactive)
same,log fold change Tl+ flux,[17],-0.0266 (inactive)
same,log fold change Tl+ flux,[18],0.0559 (inactive)
same,log fold change Tl+ flux,[19],0.0288 (inactive)
same,log fold change Tl+ flux,[20],-0.0144 (inactive)
CN(C)CCc1c[nH]c2ccc(C[C@H]3COC(=O)N3)cc12,fluorescence ratio,[6],1.02 (inactive)
same,inhibition,[7],-2.84% (inactive)
same,inhibition,[8],-4.33% (inactive)
same,fluorescence ratio,[9],1 (inactive)
same,log fold change Tl+ flux,[14],0.0115 (inactive)
same,log fold change Tl+ flux,[15],0.0131 (inactive)
same,log fold change Tl+ flux,[16],-0.02 (inactive)
same,log fold change Tl+ flux,[17],0.0275 (inactive)
same,log fold change Tl+ flux,[18],-0.0113 (inactive)
same,log fold change Tl+ flux,[19],0.00246 (inactive)
same,log fold change Tl+ flux,[20],0.0342 (inactive)
CCc1cccc2c3c([nH]c12)C(CC)(CC(=O)O)OCC3 (configuration not stated),inhibition,[1],10.4%
same,score,[2],1.08
same,cytochrome c release ratio,[3],0.88
same,inhibition of aggregation,[4],57.6%
same,glutamate uptake change,[5],-3.42%
same,fluorescence ratio,[6],1.05 (inactive)
same,inhibition,[7],4.09% (inactive)
same,inhibition,[8],-2% (inactive)
same,fluorescence ratio,[9],1.02 (inactive)
same,z-score,[10],0.63 (inactive) and -0.035 (inactive)
same,log fold change Tl+ flux,[14],-0.00239 (inactive)
same,log fold change Tl+ flux,[15],0.00932 (inactive)
same,log fold change Tl+ flux,[16],0.0181 (inactive)
same,log fold change Tl+ flux,[17],0.127 (active)
same,log fold change Tl+ flux,[18],0.0673 (inactive)
same,log fold change Tl+ flux,[19],0.0823 (inactive)
same,log fold change Tl+ flux,[20],0.0472 (inactive)
OC(CCN1CCCC1)(c1ccccc1)C1CCCCC1 (configuration not stated),inhibition,[1],2.81%
same,score,[2],1.52
same,cytochrome c release ratio,[3],0.63
same,inhibition of aggregation,[4],69.2%
same,glutamate uptake change,[5],2.81%
same,fluorescence ratio,[6],1.04 (inactive)
same,inhibition,[7],-3.18% (inactive)
same,inhibition,[8],-3.53% (inactive)
same,fluorescence ratio,[9],1.03 (inactive)
same,z-score,[10],-0.65 (inactive)
same,log fold change Tl+ flux,[14],0.131 (active)
same,log fold change Tl+ flux,[15],0.011 (inactive)
same,log fold change Tl+ flux,[16],0.00132 (inactive)
same,log fold change Tl+ flux,[17],0.0416 (inactive)
same,log fold change Tl+ flux,[18],-0.0288 (inactive)
same,log fold change Tl+ flux,[19],0.068 (inactive)
same,log fold change Tl+ flux,[20],-0.0137 (inactive)
Clc1ccc2c(c1)C(N1CCNCC1)=Nc1ccccc1O2,inhibition,[1],0.62%
same,score,[2],1.21
same,cytochrome c release ratio,[3],0.82
same,inhibition of aggregation,[4],-0.07%
same,glutamate uptake change,[5],35.9%
same,fluorescence ratio,[6],0.92 (inactive)
same,inhibition,[7],-4.09% (inactive)
same,inhibition,[8],-1.24% (inactive)
same,fluorescence ratio,[9],0.96 (inactive)
same,z-score,[10],-1.01 (inactive) and 0.165 (inactive) and -1.17 (inactive)
same,log fold change Tl+ flux,[14],0.0652 (inactive)
same,log fold change Tl+ flux,[15],-0.0105 (inactive)
same,log fold change Tl+ flux,[16],0.021 (inactive)
same,log fold change Tl+ flux,[17],0.123 (active)
same,log fold change Tl+ flux,[18],0.0319 (inactive)
same,log fold change Tl+ flux,[19],0.0104 (inactive)
same,log fold change Tl+ flux,[20],0.0256 (inactive)
Cc1ccccc1C(OCCN(C)C)c1ccccc1 (configuration not stated),inhibition,[1],-34.1%
same,score,[2],1.23
same,cytochrome c release ratio,[3],1.72
same,inhibition of aggregation,[4],70.1%
same,glutamate uptake change,[5],36.2%
same,fluorescence ratio,[6],0.78 (active) and 1.01 (inactive)
same,inhibition,[7],-10.4% (inactive) and -11.4% (inactive)
same,inhibition,[8],-0.48% (inactive) and -2.76% (inactive)
same,fluorescence ratio,[9],0.88 (inactive) and 1.01 (inactive)
same,z-score,[10],-0.455 (inactive) and 0.28 (inactive) and 1.22 (inactive)
same,log fold change Tl+ flux,[14],0.102 (inactive) and 0.0432 (inactive)
same,log fold change Tl+ flux,[15],-0.00307 (inactive) and 0.0363 (inactive)
same,log fold change Tl+ flux,[16],0.02 (inactive) and -0.0278 (inactive)
same,log fold change Tl+ flux,[17],0.0357 (inactive) and 0.0895 (inactive)
same,log fold change Tl+ flux,[18],0.0594 (inactive) and 0.0469 (inactive)
same,log fold change Tl+ flux,[19],0.0108 (inactive) and 0.0539 (inactive)
same,log fold change Tl+ flux,[20],0.0116 (inactive) and 0.0357 (inactive)
CN1CCCC(n2nc(Cc3ccc(Cl)cc3)c3ccccc3c2=O)CC1 (configuration not stated),fluorescence ratio,[6],1.03 (inactive)
same,inhibition,[7],-6.73% (inactive)
same,inhibition,[8],0.67% (inactive)
same,fluorescence ratio,[9],0.97 (inactive)
same,z-score,[10],-0.51 (inactive)
same,log fold change Tl+ flux,[14],0.258 (active)
same,log fold change Tl+ flux,[15],0.0633 (inactive)
same,log fold change Tl+ flux,[16],-0.0931 (inactive)
same,log fold change Tl+ flux,[17],0.101 (active)
same,log fold change Tl+ flux,[18],-0.0285 (inactive)
same,log fold change Tl+ flux,[19],0.0595 (inactive)
same,log fold change Tl+ flux,[20],0.0667 (inactive)
C/C=C/C(=O)N(CC)c1ccccc1C,fluorescence ratio,[6],1.05 (inactive)
same,inhibition,[7],-2.77% (inactive)
same,inhibition,[8],-2.41% (inactive)
same,fluorescence ratio,[9],1.02 (inactive)
same,z-score,[10],-0.06 (inactive)
same,log fold change Tl+ flux,[14],-0.00302 (inactive)
same,log fold change Tl+ flux,[15],0.0385 (inactive)
same,log fold change Tl+ flux,[16],-0.0159 (inactive)
same,log fold change Tl+ flux,[17],-0.0206 (inactive)
same,log fold change Tl+ flux,[18],0.013 (inactive)
same,log fold change Tl+ flux,[19],-0.00282 (inactive)
same,log fold change Tl+ flux,[20],0.00262 (inactive)
CCCNCC(O)COc1ccccc1C(=O)CCc1ccccc1 (configuration not stated),inhibition,[1],-14.1%
same,score,[2],1.02
same,cytochrome c release ratio,[3],1.16
same,inhibition of aggregation,[4],21.6%
same,glutamate uptake change,[5],9.21%
same,fluorescence ratio,[6],1.02 (inactive)
same,inhibition,[7],-5% (inactive)
same,inhibition,[8],-2% (inactive)
same,fluorescence ratio,[9],0.99 (inactive)
same,z-score,[10],-1.23 (inactive) and -1.36 (inactive) and -0.68 (inactive)
same,log fold change Tl+ flux,[14],0.161 (active)
same,log fold change Tl+ flux,[15],0.00467 (inactive)
same,log fold change Tl+ flux,[16],0.00823 (inactive)
same,log fold change Tl+ flux,[17],0.184 (active)
same,log fold change Tl+ flux,[18],0.136 (active)
same,log fold change Tl+ flux,[19],0.153 (active)
same,log fold change Tl+ flux,[20],0.0285 (inactive)
